Measurements as given in the supplement of paper PMC10849652.
About 8,800 targets were measured; listed, in parts, are those with a hit and a random draw of the rest. About 0.5% of all pairs of compound and target were hits.

Experiments:
Experiment in all cases: log2 fold change, soluble protein after heating vs DMSO (PISA); higher = thermal stabilisation; K562 lysate, 10 uM; active = over 0.2 and 3.5 SD of the protein, either way, in both replicates (recomputed)
[1] = compound: Cc1cn(-c2cc(NC(=O)c3ccc(C)c(Nc4nccc(-c5cccnc5)n4)c3)cc(C(F)(F)F)c2)cn1 [nilotinib]
Outline: (§1)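 A 30 min treatment with 10 μM compound was applied to crude K562 extract at 1 mg/mL protein in PBS pH 7.4 with 1 mM MgCl2. Heating for 3 min spanned 48°C-58°C, after which aliquots were pooled, adjusted to 0.5% NP-40 at 4°C and spun at 21,000xg for 90 min. TMTpro 16plex LC-MS/MS of the supernatant, with channel sums equalised, gave values recorded as log-two fold change in thermal stability against solvent controls, from duplicates.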

[2] = compound: Cc1nc(Nc2n[nH]c3c2CN(C(=O)N[C@H](CN(C)C)c2ccccc2)C3(C)C)c2sccc2n1
Outline: as §1

[3] = compound: Cc1nc(Nc2ncc(C(=O)Nc3c(C)cccc3Cl)s2)cc(N2CCN(CCO)CC2)n1 [dasatinib]
Outline: as §1

[4] = compound: Cc1ncc(-c2ccnc(Nc3ccc(S(C)(=O)=O)cc3)n2)n1C(C)C
Outline: as §1

[5] = compound: Cn1cc(-c2ccc3c(c2)CCN3C(=O)Cc2cccc(C(F)(F)F)c2)c2c(N)ncnc21
Outline: as §1

[6] = compound: Cn1cc(CNCC2CCN(c3ncc(C(=O)NO)cn3)CC2)c2ccccc21 [quisinostat]
Outline: as §1

[7] = compound: Cn1cncc1[C@@](N)(c1ccc(Cl)cc1)c1ccc2c(c1)c(-c1cccc(Cl)c1)cc(=O)n2C [tipifarnib]
Outline: as §1

[8] = compound: NC(=O)Nc1cc(-c2cccc(F)c2)sc1C(=O)N[C@H]1CCCNC1
Outline: as §1

[9] = compound: NC(=O)c1cnc(N[C@@H]2CCCC[C@@H]2N)nc1Nc1cccc(-n2nccn2)c1
Outline: as §1

[10] = compound: NC1(c2ccc(-c3nc4ccn5c(=O)[nH]nc5c4cc3-c3ccccc3)cc2)CCC1
Outline: as §1

[11] = compound: NCC(=O)Nc1ccc(-n2nc(C(F)(F)F)cc2-c2ccc3c(ccc4ccccc43)c2)cc1
Outline: as §1

[12] = compound: O=C(CCCCCCC(=O)Nc1ccccc1)NO [vorinostat]
Outline: as §1

[13] = compound: O=C(O)c1ccc2c(c1)nc(Nc1cccc(Cl)c1)c1ccncc12 [silmitasertib]
Outline: as §1

[14] = compound: O=C1NC(=O)C(c2cnc3ccccn23)=C1c1cn2c3c(cc(F)cc13)CN(C(=O)N1CCCCC1)CC2
Outline: as §1

[15] = compound: c1cn2cc(-c3ccc4cn[nH]c4c3)nc(Nc3ccc(N4CCOCC4)cc3)c2n1 [entospletinib]
Outline: as §1

Measured: log2 fold change

ARHGAP6 (UniProt O43182)
active: [12] -0.346
inactive: [1] -0.003 | [2] -0.014 | [3] -0.102 | [4] 0 | [5] 0.052 | [6] -0.019 | [7] 0.02 | [8] 0.034 | [9] -0.025 | [10] -0.039 | [11] 0.058 | [13] 0.089 | [14] 0.025 | [15] 0.004

ADAR isoform 4 (UniProt P55265)
Sequence of UniProt P55265 (P55265 whole entry, looked up): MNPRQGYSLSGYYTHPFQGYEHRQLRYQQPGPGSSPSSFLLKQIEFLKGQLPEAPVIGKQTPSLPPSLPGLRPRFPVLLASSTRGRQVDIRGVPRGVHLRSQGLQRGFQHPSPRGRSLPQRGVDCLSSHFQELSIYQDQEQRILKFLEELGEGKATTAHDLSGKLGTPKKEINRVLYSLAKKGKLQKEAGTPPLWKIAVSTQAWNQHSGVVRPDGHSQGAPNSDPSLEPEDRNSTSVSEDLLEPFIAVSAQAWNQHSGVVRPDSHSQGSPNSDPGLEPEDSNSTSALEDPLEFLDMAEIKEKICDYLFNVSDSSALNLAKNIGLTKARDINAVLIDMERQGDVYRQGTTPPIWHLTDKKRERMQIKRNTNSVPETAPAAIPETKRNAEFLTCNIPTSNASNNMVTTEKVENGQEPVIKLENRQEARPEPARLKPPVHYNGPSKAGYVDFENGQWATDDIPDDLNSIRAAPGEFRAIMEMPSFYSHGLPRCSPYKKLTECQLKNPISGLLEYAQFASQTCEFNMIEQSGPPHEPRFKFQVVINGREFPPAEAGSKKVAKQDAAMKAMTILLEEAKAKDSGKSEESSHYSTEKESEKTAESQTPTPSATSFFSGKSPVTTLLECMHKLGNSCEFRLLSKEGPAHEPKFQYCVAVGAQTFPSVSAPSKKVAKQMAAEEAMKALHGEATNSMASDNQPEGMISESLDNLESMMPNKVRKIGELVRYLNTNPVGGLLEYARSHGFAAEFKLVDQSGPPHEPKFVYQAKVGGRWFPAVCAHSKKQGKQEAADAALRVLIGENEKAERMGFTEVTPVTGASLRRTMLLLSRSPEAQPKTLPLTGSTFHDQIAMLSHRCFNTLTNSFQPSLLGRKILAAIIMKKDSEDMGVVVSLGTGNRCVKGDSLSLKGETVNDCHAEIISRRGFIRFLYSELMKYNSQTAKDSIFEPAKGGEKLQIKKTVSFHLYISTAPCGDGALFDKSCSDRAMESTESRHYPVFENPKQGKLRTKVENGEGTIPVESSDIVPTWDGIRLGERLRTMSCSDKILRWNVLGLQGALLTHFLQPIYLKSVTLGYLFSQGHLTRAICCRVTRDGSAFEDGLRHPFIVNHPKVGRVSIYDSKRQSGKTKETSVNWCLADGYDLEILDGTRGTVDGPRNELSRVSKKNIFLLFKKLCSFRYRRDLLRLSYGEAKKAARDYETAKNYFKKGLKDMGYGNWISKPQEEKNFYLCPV
active: [12] -0.35
inactive: [1] 0.006 | [2] 0.012 | [3] -0.026 | [4] -0.027 | [5] 0.009 | [6] -0.114 | [7] -0.009 | [8] 0.015 | [9] -0.009 | [10] 0.029 | [11] -0.029 | [13] 0.019 | [14] -0.031 | [15] 0.022

ANP32E (UniProt Q9BTT0)
Sequence of UniProt Q9BTT0 (Q9BTT0 whole entry, looked up): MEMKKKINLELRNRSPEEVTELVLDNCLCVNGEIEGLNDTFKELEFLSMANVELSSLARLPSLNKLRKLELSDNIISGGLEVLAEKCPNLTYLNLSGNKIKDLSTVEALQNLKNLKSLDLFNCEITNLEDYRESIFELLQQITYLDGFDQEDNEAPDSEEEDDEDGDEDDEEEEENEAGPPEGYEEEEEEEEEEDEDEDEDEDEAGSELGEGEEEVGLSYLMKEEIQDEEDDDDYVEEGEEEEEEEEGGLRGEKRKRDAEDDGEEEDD
inactive: [1] 0.075 | [2] 0.025 | [3] 0.015 | [4] 0.028 | [5] -0.038 | [6] 0.016 | [7] -0.02 | [8] -0.011 | [9] -0.065 | [10] 0.023 | [11] 0.021 | [12] 0.217 | [13] -0.029 | [14] -0.011 | [15] 0.012

ACAA1 (UniProt P09110)
Sequence of UniProt P09110 (P09110 whole entry, looked up): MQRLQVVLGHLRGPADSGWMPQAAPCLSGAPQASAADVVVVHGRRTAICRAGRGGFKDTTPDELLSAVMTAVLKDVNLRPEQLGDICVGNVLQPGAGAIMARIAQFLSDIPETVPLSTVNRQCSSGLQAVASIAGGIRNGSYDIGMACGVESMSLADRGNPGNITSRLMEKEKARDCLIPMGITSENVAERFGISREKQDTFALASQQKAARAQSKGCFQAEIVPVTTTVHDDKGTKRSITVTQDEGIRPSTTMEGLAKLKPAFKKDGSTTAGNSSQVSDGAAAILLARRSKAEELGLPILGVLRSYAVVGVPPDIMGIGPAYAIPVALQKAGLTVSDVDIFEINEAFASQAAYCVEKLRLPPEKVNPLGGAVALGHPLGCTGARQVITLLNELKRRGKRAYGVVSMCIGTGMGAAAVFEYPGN
active: [12] -0.332
inactive: [1] 0.035 | [2] -0.019 | [3] 0.014 | [4] -0.007 | [5] -0.027 | [6] -0.026 | [7] 0.011 | [8] -0.001 | [9] -0.016 | [10] 0.009 | [11] -0.005 | [13] -0.039 | [14] 0.033 | [15] 0.038

ANXA2 isoform 2 (UniProt P07355)
Sequence of UniProt P07355 (P07355 whole entry, looked up): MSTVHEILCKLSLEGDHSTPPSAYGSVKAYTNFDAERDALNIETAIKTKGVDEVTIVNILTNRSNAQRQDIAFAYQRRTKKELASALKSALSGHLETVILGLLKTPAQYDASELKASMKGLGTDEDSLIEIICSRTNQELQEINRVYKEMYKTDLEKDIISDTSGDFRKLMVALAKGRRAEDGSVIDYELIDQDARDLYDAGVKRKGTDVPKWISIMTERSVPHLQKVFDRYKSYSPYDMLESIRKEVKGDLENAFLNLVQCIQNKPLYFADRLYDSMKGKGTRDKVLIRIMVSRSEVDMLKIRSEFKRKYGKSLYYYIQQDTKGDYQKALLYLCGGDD
inactive: [1] 0.035 | [2] -0.016 | [3] 0.048 | [4] 0.003 | [5] -0.017 | [6] 0.064 | [7] 0.016 | [8] -0.018 | [9] -0.015 | [10] 0.022 | [11] -0.015 | [12] 0.023 | [13] -0.015 | [14] 0.003 | [15] 0.016

AKAP8L (UniProt Q9ULX6)
active: [1] -0.267
inactive: [2] 0.022 | [3] -0.062 | [4] 0.016 | [5] 0.037 | [6] -0.024 | [7] -0.011 | [8] 0.055 | [9] 0.002 | [10] 0.028 | [11] -0.045 | [12] -0.213 | [13] -0.001 | [14] -0.078 | [15] -0.019

AKT1 (UniProt P31749)
inactive: [1] -0.05 | [2] 0.012 | [3] -0.014 | [4] -0.01 | [5] 0.001 | [6] -0.1 | [7] 0.025 | [8] 0 | [9] -0.007 | [11] -0.051 | [12] -0.192 | [13] -0.012 | [14] -0.024 | [15] -0.005
active: [10] 0.669

ABHD17B (UniProt Q5VST6)
inactive: [1] 0.032 | [2] 0.057 | [3] 0.007 | [4] 0.087 | [5] 0.095 | [6] 0.003 | [7] -0.099 | [8] 0.009 | [9] -0.041 | [10] 0.009 | [11] 0.096 | [12] 0.219 | [13] -0.021 | [14] 0.032 | [15] 0.2

ALDH1L2 (UniProt Q3SY69)
inactive: [1] -0.013 | [2] 0.01 | [3] -0.021 | [4] 0.012 | [5] 0.046 | [6] -0.027 | [7] 0.012 | [8] 0.026 | [9] 0.05 | [10] -0.042 | [11] 0.017 | [12] 0.106 | [13] 0.016 | [14] -0.027 | [15] 0.031

ADAMTS5 (UniProt Q9UNA0)
Sequence of UniProt Q9UNA0 (Q9UNA0 whole entry, looked up): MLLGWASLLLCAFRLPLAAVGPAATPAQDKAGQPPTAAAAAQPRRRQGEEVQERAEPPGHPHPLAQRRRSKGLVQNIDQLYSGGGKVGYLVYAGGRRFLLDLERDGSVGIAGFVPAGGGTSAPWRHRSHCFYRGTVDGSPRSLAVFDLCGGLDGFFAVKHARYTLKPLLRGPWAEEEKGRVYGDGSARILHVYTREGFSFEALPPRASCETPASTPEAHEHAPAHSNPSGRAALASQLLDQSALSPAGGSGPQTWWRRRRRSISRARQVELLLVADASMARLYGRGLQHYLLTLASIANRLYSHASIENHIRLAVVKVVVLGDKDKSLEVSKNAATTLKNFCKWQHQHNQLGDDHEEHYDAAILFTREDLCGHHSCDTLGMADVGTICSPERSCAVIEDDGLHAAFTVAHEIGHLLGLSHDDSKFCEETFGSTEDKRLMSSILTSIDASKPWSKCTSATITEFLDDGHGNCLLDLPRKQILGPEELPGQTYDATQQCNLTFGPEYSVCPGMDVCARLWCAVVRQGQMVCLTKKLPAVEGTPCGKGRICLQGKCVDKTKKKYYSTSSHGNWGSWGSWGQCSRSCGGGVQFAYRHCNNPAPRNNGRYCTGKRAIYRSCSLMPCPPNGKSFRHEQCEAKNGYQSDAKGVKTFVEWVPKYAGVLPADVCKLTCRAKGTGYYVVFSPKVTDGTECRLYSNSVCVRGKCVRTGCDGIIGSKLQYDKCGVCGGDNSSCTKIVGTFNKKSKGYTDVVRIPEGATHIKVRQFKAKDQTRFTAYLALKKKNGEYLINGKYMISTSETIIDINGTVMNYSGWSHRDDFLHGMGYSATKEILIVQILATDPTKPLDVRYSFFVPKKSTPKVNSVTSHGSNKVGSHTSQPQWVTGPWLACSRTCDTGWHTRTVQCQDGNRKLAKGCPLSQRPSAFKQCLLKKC
inactive: [1] 0.003 | [2] -0.062 | [3] -0.01 | [4] -0.011 | [5] 0.014 | [6] -0.222 | [7] -0.041 | [8] 0.016 | [9] 0.031 | [10] -0.083 | [11] 0.137 | [12] 0.028 | [13] -0.065 | [14] 0.062 | [15] -0.125

AIFM2 (UniProt Q9BRQ8)
Sequence of UniProt Q9BRQ8 (Q9BRQ8 whole entry, looked up): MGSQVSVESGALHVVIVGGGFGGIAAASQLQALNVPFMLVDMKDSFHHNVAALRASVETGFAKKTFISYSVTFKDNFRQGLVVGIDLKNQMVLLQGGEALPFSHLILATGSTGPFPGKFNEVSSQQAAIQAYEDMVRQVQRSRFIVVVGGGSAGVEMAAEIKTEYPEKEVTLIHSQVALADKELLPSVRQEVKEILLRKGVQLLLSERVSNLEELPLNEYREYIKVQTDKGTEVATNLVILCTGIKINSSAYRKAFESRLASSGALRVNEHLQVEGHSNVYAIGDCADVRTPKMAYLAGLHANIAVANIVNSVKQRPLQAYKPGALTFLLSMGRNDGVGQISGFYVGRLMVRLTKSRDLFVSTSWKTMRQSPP
active: [7] 0.411
inactive: [1] 0.057 | [2] -0.006 | [3] -0.072 | [4] -0.03 | [5] 0.024 | [6] -0.105 | [8] -0.028 | [9] -0.054 | [10] 0 | [11] -0.014 | [12] -0.261 | [13] -0.015 | [14] 0.188 | [15] 0.003

ARL1 (UniProt P40616)
Sequence of UniProt P40616 (P40616 whole entry, looked up): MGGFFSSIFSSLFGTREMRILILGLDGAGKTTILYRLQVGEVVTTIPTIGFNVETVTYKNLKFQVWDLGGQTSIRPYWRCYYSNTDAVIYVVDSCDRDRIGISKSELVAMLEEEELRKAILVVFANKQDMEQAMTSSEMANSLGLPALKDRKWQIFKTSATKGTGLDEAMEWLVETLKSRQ
inactive: [1] 0.092 | [2] -0.074 | [3] 0.026 | [4] -0.118 | [5] -0.016 | [6] -0.082 | [7] -0.268 | [8] 0.01 | [9] -0.001 | [10] 0.005 | [11] 0.017 | [13] -0.048 | [14] 0.027 | [15] 0.034
active: [12] -0.293

ANXA11 (UniProt P50995)
Sequence of UniProt P50995 (P50995 whole entry, looked up): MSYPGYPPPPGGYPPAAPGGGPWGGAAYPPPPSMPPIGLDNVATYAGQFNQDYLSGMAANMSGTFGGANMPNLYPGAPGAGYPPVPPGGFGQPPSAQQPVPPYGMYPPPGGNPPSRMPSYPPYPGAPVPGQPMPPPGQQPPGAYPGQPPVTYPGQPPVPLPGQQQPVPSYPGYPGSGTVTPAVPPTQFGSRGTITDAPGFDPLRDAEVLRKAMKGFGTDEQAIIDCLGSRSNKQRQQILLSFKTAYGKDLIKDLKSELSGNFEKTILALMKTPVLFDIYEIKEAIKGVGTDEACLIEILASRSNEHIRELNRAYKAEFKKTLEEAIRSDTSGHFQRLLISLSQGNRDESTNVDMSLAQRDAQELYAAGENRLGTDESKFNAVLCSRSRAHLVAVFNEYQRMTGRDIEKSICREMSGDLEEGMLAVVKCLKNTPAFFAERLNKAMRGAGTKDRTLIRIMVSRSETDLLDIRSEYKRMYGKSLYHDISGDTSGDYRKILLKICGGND
inactive: [1] 0.014 | [2] -0.017 | [3] -0.033 | [4] -0.029 | [5] 0.016 | [6] 0.005 | [7] -0.011 | [8] -0.002 | [9] 0.009 | [10] 0.028 | [11] -0.003 | [12] -0.117 | [13] 0.044 | [14] -0.018 | [15] 0.031

ANKRD52 (UniProt Q8NB46)
active: [12] -0.491
inactive: [1] 0.041 | [2] 0.003 | [3] -0.048 | [4] -0.026 | [5] -0.045 | [6] -0.037 | [7] -0.017 | [8] 0.005 | [9] -0.056 | [10] -0.028 | [11] -0.043 | [13] 0.063 | [14] -0.023 | [15] -0.057

ARHGEF2 (UniProt Q92974)
active: [12] -0.248
inactive: [1] 0.014 | [2] -0.01 | [3] -0.01 | [4] -0.025 | [5] 0.013 | [6] -0.048 | [7] -0.04 | [8] 0.006 | [9] -0.008 | [10] 0.013 | [11] 0.042 | [13] -0.029 | [14] 0.007 | [15] 0

ALDH5A1 isoform 2 (UniProt P51649)
inactive: [1] 0.003 | [2] -0.019 | [3] -0.005 | [4] -0.015 | [5] -0.003 | [6] 0.028 | [7] -0.063 | [8] 0.04 | [9] 0.004 | [10] -0.023 | [11] -0.02 | [13] -0.005 | [14] -0.057 | [15] 0.003
active: [12] 0.371

APOBEC3C (UniProt Q9NRW3)
Sequence of UniProt Q9NRW3 (Q9NRW3 whole entry, looked up): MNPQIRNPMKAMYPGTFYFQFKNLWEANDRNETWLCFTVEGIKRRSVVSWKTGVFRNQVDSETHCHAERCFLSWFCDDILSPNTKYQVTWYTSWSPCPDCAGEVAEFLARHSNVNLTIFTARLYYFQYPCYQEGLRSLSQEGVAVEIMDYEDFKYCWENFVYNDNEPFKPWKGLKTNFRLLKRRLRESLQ
active: [12] -0.278
inactive: [1] 0.082 | [2] -0.014 | [3] -0.005 | [4] 0 | [5] 0.042 | [6] -0.144 | [7] -0.024 | [8] -0.067 | [9] -0.001 | [10] 0.028 | [11] 0.055 | [13] 0.043 | [14] -0.066 | [15] -0.007

ANXA5 (UniProt P08758)
Sequence of UniProt P08758 (P08758 whole entry, looked up): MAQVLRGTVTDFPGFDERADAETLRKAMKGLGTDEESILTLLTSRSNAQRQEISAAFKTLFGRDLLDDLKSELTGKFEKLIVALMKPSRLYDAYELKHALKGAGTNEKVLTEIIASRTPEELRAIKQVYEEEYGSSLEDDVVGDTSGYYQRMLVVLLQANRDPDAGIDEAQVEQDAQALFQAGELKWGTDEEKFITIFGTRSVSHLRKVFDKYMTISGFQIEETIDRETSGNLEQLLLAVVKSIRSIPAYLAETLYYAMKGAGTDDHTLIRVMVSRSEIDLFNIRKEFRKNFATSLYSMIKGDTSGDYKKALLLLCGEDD
inactive: [1] 0.031 | [2] -0.008 | [3] -0.009 | [4] -0.067 | [5] 0.022 | [6] 0.111 | [7] 0.019 | [8] 0.018 | [9] 0.01 | [10] 0.012 | [11] -0.008 | [12] 0.056 | [13] 0.021 | [14] -0.017 | [15] 0.006

AP4B1 (UniProt Q9Y6B7)
active: [12] -0.286
inactive: [1] 0.023 | [2] 0.011 | [3] 0.032 | [4] -0.013 | [5] 0.027 | [6] 0.018 | [7] -0.051 | [8] 0.1 | [9] 0.028 | [10] 0.007 | [11] 0.08 | [13] 0.037 | [14] -0.051 | [15] 0.022

ARL8A (UniProt Q96BM9)
Sequence of UniProt Q96BM9 (Q96BM9 whole entry, looked up): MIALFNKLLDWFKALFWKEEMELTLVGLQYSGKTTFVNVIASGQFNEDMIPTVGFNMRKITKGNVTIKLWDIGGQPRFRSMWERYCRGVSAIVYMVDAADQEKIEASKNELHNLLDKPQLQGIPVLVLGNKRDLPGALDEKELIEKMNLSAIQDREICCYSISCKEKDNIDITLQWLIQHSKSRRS
inactive: [1] 0.003 | [2] 0.049 | [3] 0.037 | [4] 0.091 | [5] -0.049 | [6] 0.17 | [7] -0.203 | [8] 0.153 | [9] 0.247 | [10] -0.054 | [11] 0.192 | [12] 0.234 | [13] -0.024 | [14] -0.03 | [15] 0.002
